PubChem BioAssay
Active and inactive are the calls of the source.

Key:
[1] = system: Plasmodium falciparum Sir2 (PF13_0152, Sir2A); experiment: Plasmodium falciparum Sir2A binding compounds – biochemical, small-molecule microarray, 635 nm fluorescence, primary screen (AID 1098); settings: fluorescence 635 nm, higher = more signal;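 further: score merges spot fluorescence intensity with its signal-to-noise ratio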
[2] = probe aDKK1 binding to arrayed compounds – biochemical, biotinylated probe, 635/667 nm fluorescence, primary screen (AID 1099); settings: small-molecule microarray, higher = more signal;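 further: score merges 667nm spot fluorescence with signal to noise across triplicate slides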
[3] = probe aCHRDL2 binding to arrayed compounds – biochemical, biotinylated probe, 635/667 nm fluorescence, primary screen (AID 1100); settings: small-molecule microarray, higher = more signal
[4] = change in splice reporter luminescence, either direction, cell-based, HEK293, spliceosome inhibition project, primary screen (AID 1101); settings: HEK293 splicing luciferase reporter, 24 h, higher = more signal, called active from +8 up or from −8 down;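 further: HEK293 cells carrying a splicing-competent luciferase reporter gene; test concentration not given here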
[5] = target: Fibroblast growth factor 10 (Homo sapiens) (UniProt O15520); experiment: compounds binding fibroblast growth factor 10 – biochemical, small-molecule microarray, 635 nm fluorescence, primary screen (AID 1102); settings: FGF10 binding, fluorescence 635 nm, higher = more signal
[6] = system: glycogen synthase kinase-3 (GSK3A per assay name; protocol says GSK3B); experiment: compounds binding glycogen synthase kinase-3 – biochemical, small-molecule microarray, 635 nm fluorescence, GSK3A, primary screen (AID 1103); settings: fluorescence 635 nm, higher = more signal; further: the record names both GSK3A and GSK3B
[7] = target: Epidermal growth factor receptor (Homo sapiens) (UniProt P00533); experiment: compounds binding epidermal growth factor receptor – biochemical, small-molecule microarray, 635 nm fluorescence, primary screen (AID 1104); settings: EGFR binding, higher = more signal;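 further: score merges 667 nm emission intensity with spot signal to noise over triplicate slides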
[8] = target: Follistatin-related protein 3 (Homo sapiens) (UniProt O95633); experiment: compounds binding follistatin-related protein 3 – biochemical, small-molecule microarray, 635 nm fluorescence, primary screen (AID 1105); settings: FSTL3 binding, higher = more signal;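 further: score merges emission near 667 nm and signal to noise per printed spot across three slides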
[9] = target: Dickkopf-related protein 1 (Homo sapiens) (UniProt O94907); experiment: small molecules binding DKK1 protein – biochemical, small-molecule microarray, 635 nm fluorescence scan, primary screen (AID 1106); settings: higher = more signal;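 further: score merges emission near 667 nm with signal to noise over three replicate slides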
[10] = system: Inhibin beta A chain (activin A); experiment: small molecules binding activin A – biochemical, small-molecule microarray, 635 nm fluorescence scan, primary screen (AID 1107); settings: INHBA, higher = more signal;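 further: mouse activin A protein probed at 4.33 µg/mL on printed slides; score merges bound-protein fluorescence near 667 nm with spot signal-to-noise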
[11] = system: Human papillomavirus type 1a protein E7 (residues 44-93); experiment: small molecules binding HPV E7 44-93 – biochemical, small-molecule microarray, residues 44-93, 635 nm fluorescence, primary screen (AID 1108); settings: fluorescence 635 nm, higher = more signal;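 further: E7 fragment applied at 1 µg/mL in TBST for 1 h at 4 C; score combines spot fluorescence with its signal to noise ratio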
[12] = hepatitis C replication reporter changes, two-sided – Huh7 cells, luciferase reporter, HCV replication inhibitor project, primary screen (AID 1109); settings: Huh7 HCV replicon luciferase reporter, 48 h; higher = more signal;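 further: huh7 hepatoma cells harbouring a luciferase neomycin HCV replicon reporter; luciferase luminescence as measure of HCV replicon replication; test concentration not given here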
[13] = target: Left-right determination factor 2 (Homo sapiens) (UniProt O00292); experiment: small molecules binding LEFTY2 protein – biochemical, small-molecule microarray, 635 nm fluorescence scan, primary screen (AID 1110); settings: higher = more signal
[14] = target: Calmodulin-1 (Homo sapiens) (UniProt P0DP23); experiment: small molecules binding calmodulin-1 with EGTA – biochemical, small-molecule microarray, Cy5-labelled CALM1, profiling panel (AID 1111); settings: Cy5-CALM1 binding fluorescence, higher = more signal;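 further: labelled calmodulin applied in Tris saline Tween buffer holding calcium plus EGTA and DTT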
[15] = target: Calmodulin-1 (Homo sapiens) (UniProt P0DP23); experiment: small molecules binding Ca-loaded calmodulin-1 – biochemical, small-molecule microarray, Cy5-labelled CALM1, plus calcium, artefact control for SMM control-protein annotation, profiling panel (AID 1112); settings: Cy5-CALM1 binding fluorescence, higher = more signal;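 further: score merges spot fluorescence with signal to noise from triplicate slides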
[16] = probe aWnt5a binding to arrayed compounds – biochemical, biotinylated probe, 635/667 nm fluorescence, primary screen (AID 1113); settings: small-molecule microarray, higher = more signal;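 further: score merges 667 nm fluorescence intensity with signal-to-noise per printed feature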
[17] = probe aShh binding to arrayed compounds – biochemical, biotinylated probe, 635/667 nm fluorescence, primary screen (AID 1114); settings: small-molecule microarray, higher = more signal;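 further: probe is biotin-labelled aShh protein from a stem cell growth factor screen; measures binding of labelled protein to compounds printed on the slide; score merges feature fluorescence at 667 nm with signal-to-noise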
[18] = probe aNog binding to arrayed compounds – biochemical, biotinylated probe, 635/667 nm fluorescence, primary screen (AID 1115); settings: small-molecule microarray, higher = more signal;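 further: probe is biotinylated aNog protein used at 0.15 µg/mL for 1 h at 4 C; z-score combines 667 nm fluorescence of each spot with its signal to noise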
[19] = target: Torsin-1A-interacting protein 1 (Homo sapiens) (UniProt Q5JTV8); experiment: compound microarray binding of lysate hLAP1 – cell lysate, small-molecule microarray, COS7 lysate, 635/667 nm fluorescence, primary screen (AID 1116); settings: 635 nm fluorescence, higher = more signal
[20] = target: Alpha-bungarotoxin (Bungarus multicinctus) (UniProt P60615); experiment: compounds binding labelled alpha-BTX control protein – biochemical, small-molecule microarray, Alexa647 label, 635/667 nm fluorescence, artefact control for SMM control protein annotation, profiling panel (AID 1117); settings: alpha-BTX-A647 binding fluorescence, higher = more signal
Sequence of Alpha-bungarotoxin (Bungarus multicinctus) (P60615 whole entry, looked up): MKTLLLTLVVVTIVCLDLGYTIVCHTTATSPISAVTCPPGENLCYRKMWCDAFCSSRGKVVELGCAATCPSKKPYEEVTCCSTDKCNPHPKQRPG

Sequence of Epidermal growth factor receptor (Homo sapiens) (P00533 whole entry, looked up): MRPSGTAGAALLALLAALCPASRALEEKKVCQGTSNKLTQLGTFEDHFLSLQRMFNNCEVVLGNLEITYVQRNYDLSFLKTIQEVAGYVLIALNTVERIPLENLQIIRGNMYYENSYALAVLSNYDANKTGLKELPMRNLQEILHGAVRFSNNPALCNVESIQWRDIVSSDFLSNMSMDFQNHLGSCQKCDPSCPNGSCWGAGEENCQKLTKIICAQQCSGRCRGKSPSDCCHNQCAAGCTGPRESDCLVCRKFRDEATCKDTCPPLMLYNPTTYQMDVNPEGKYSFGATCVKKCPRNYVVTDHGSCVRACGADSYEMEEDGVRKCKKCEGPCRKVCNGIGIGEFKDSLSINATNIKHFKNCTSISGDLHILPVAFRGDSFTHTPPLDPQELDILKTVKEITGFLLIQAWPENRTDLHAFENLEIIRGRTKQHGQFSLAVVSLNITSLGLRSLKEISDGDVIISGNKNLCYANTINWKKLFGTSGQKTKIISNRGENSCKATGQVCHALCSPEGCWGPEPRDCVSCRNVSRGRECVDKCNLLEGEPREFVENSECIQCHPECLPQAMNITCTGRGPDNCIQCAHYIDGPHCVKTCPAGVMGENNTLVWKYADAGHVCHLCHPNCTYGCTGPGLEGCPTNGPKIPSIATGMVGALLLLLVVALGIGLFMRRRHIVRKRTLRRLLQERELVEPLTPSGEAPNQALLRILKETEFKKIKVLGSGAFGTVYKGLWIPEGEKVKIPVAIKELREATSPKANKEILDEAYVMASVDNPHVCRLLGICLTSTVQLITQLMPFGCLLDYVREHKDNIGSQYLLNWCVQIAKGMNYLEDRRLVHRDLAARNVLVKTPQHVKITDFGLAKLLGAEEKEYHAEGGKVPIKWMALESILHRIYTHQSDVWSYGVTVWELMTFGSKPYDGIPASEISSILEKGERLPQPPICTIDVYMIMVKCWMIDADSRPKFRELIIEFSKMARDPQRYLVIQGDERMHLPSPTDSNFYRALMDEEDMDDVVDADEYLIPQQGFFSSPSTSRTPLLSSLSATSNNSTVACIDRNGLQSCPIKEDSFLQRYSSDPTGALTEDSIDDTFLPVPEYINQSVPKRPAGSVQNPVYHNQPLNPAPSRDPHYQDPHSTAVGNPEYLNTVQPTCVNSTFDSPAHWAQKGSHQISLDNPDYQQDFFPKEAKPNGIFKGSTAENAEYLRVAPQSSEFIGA
Sequence of Left-right determination factor 2 (Homo sapiens) (O00292 whole entry, looked up): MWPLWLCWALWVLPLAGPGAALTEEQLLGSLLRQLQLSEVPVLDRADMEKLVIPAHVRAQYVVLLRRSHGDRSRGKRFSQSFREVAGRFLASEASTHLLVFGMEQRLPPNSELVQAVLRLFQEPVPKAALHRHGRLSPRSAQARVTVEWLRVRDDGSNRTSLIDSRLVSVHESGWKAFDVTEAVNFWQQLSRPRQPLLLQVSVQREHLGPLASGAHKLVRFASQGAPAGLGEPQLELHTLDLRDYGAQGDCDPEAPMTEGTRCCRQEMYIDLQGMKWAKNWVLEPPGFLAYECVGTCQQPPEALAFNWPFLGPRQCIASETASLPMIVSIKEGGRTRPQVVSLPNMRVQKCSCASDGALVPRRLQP
Sequence of Torsin-1A-interacting protein 1 (Homo sapiens) (Q5JTV8 whole entry, looked up): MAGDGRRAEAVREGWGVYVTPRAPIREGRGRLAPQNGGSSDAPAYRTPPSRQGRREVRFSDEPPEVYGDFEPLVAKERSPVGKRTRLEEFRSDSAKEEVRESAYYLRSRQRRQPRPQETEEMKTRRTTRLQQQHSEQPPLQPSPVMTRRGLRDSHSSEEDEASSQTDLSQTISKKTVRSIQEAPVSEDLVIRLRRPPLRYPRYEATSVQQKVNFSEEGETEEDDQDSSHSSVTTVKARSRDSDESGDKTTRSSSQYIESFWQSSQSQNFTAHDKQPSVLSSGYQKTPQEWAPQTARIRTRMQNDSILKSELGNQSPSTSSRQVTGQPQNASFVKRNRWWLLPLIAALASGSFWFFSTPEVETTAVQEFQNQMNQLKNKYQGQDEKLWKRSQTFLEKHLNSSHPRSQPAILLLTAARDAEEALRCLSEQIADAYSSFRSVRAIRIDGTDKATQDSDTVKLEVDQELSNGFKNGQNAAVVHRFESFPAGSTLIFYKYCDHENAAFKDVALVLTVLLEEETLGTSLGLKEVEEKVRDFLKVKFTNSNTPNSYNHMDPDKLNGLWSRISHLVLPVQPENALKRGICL
Sequence of Dickkopf-related protein 1 (Homo sapiens) (O94907 whole entry, looked up): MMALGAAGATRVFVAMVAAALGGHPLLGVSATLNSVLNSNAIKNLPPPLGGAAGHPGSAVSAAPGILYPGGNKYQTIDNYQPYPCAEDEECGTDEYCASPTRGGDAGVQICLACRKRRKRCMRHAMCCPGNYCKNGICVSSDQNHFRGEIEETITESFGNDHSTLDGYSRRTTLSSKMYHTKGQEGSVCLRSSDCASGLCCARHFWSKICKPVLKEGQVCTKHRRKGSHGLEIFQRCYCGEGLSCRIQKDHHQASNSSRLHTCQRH
Sequence of Fibroblast growth factor 10 (Homo sapiens) (O15520 whole entry, looked up): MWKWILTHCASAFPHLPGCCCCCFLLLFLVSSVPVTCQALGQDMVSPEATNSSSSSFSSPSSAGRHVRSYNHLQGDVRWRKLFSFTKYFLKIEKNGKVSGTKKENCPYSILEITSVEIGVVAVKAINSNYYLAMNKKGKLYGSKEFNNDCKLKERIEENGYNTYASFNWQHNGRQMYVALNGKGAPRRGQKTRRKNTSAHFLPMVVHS
Sequence of Follistatin-related protein 3 (Homo sapiens) (O95633 whole entry, looked up): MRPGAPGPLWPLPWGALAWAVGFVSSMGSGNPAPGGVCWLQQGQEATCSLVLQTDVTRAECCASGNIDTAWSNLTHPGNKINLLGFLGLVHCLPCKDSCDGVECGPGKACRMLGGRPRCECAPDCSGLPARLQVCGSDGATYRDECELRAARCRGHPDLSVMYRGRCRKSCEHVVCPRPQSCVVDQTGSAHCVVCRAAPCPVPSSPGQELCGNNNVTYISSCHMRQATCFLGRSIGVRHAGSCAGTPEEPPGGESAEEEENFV

| SMILES | composite z-score [1] | composite z-score [2] | composite z-score [3] | z-score [4] | composite z-score [5] | composite z-score [6] | composite z-score [7] | composite z-score [8] | composite z-score [9] | composite z-score [10] | composite z-score [11] | z-score [12] | composite z-score [13] | composite z-score [14] | composite z-score [15] | composite z-score [16] | composite z-score [17] | composite z-score [18] | composite z-score [19] | composite z-score [20] |
| --- | --- | --- | --- | --- | --- | --- | --- | --- | --- | --- | --- | --- | --- | --- | --- | --- | --- | --- | --- | --- |
| CCCC/C=C/[C@H]([C@@H](O)Cc1ccccc1)N(CC#Cc1ccccc1)Cc1ccccc1Br | -0.488 | 0.113 | 1.26 | -0.669 (inactive) | -1.47 | -0.749 | -1.77 | -1.55 | -2.53 | 0.109 | -0.373 | -1.29 | -1.81 | -0.269 | 0.74 | -0.166 | -0.366 | -0.132 | -0.356 | -0.647 |
| O=C(O)[C@@H]1Cc2c([nH]c3ccccc23)[C@@H](c2ccccc2)N1 | 0.0269 | -0.317 | -0.58 | -0.333 (inactive) | 0.315 | 0.61 | 0.373 | 0.518 | 0.509 | -0.332 | 0.681 | -0.161 | 0.414 | -0.106 | -0.568 | -0.141 | -0.124 | -0.013 | 0.3 | 0.236 |
| C=C(CCCC)C(=O)CC[C@@H](OC(C)=O)c1ccccc1OCCO | 1.34 | -0.283 | -0.16 | 0.419 (inactive) | -0.675 | -1.31 | -1.36 | -1.06 | -0.376 | 0.857 | -1.03 | -3.42 | -0.941 | -0.923 | -1.13 | -0.154 | 0.0278 | -0.618 | -0.572 | -1.31 |
| O=C1C2C=CC(C(O)Cc3ccccc3)N(Nc3ccc([N+](=O)[O-])cc3)C2C(=O)N1c1ccccc1 (stereo not given) | 1.04 | 1.07 | 0.498 | 0.843 (inactive) | 0.653 | 0.539 | 0.277 | 0.576 | -0.0044 | 0.582 | 0.508 | -0.531 | 0.0886 | 0.417 | 0.426 | 0.159 | 0.203 | 0.905 | 0.937 | 0.307 |
| C=CCOC(=O)[C@@H]1[C@H]2C(=O)O[C@H](c3ccccc3)[C@H](c3ccccc3)N2[C@H](c2ccc(OCCOC(=O)[C@H]3C[C@H]4C(=O)N[C@@H](CCCCNC(C)=O)C(=O)N4[C@H]3c3ccc(O)cc3)cc2)[C@@]12C(=O)Nc1ccc(I)cc12 | 1.3 | -0.173 | -0.119 | 0.711 (inactive) | 1.03 | 1.28 | 0.603 | 1.19 | 0.394 | 0.565 | 1.39 | -1.66 | 0.576 | 0.419 | 0.232 | -0.104 | -0.232 | -0.0496 | 0.818 | 1.07 |
| CC(C)CN1C(=O)[C@@]2(Cc3ccccc31)c1ccccc1C(=O)N(C1CCCCC1)[C@H]2c1ccc(CO)cc1 | -0.23 | 0.262 | 1.02 | -1.41 (inactive) | -0.706 | -1.24 | -0.894 | -1.34 | -1.66 | 0.977 | -0.973 | -0.192 | -0.841 | -0.0258 | 0.644 | -0.0944 | -0.0626 | 0.697 | -0.256 | -1.06 |
| CC[C@H]1C2=C3C(CC[C@H]4C(OC)OC[C@](C)([C@@H]34)N(C(=O)OC(C)(C)C)C2)C(CO)C1CO (stereo not given in full) | 0.593 | 1.54 | 1.6 | -0.715 (inactive) | 0.754 | 1.16 | 0.194 | 1.07 | -0.212 | 0.828 | 1.37 | -0.996 | 0.221 | 2.27 | 1.38 | 0.379 | -0.349 | -0.128 | 2.23 | 1.33 |
| COC(=O)C(CC#Cc1ccc2c(c1)[C@]1(C(=O)N2)[C@H](C(=O)N2CCCCCCC2)[C@H]2C(=O)O[C@H](c3ccccc3)[C@H](c3ccccc3)N2[C@@H]1c1ccc(O)cc1)C(=O)OC | 0.465 | -0.2 | 0.269 | -0.751 (inactive) | -1.05 | -1.63 | -0.887 | -0.635 | -0.785 | 0.16 | -1.26 | -0.789 | -0.537 | -0.433 | -0.236 | -0.125 | -0.0769 | -0.411 | -0.723 | -0.715 |
| CC1=C([C@H](O)CCc2ccccc2)[C@H](CO)[C@@H]2C(=O)N(Cc3ccccc3)C(=O)[C@@H]2C1 | 0.0539 | -0.264 | -0.551 | -0.46 (inactive) | 0.27 | -0.453 | -0.176 | 0.785 | 0.28 | 0.317 | 0.0933 | -0.266 | 0.334 | 0.62 | -0.503 | -0.0644 | -0.289 | -0.27 | 0.421 | 1.71 |
| CC(C)(C)OC(=O)CC[C@@]1(C(=O)NCc2ccccc2)N=C(c2ccc(OCCCO)cc2)O[C@@H]1c1ccccc1 | 1.64 | 1.29 | 1.31 | -0.791 (inactive) | 0.556 | 1.26 | -0.152 | 0.545 | 0.144 | 0.119 | 1.33 | -3.13 | 0.144 | 2.4 | 1.26 | 0.0077 | 0.14 | 0.92 | 2.67 | 2.97 |
| O=C(NCc1ccccc1)[C@@]1(Cc2ccccc2)COC(c2ccc(OCCCO)cc2)=N1 | 0.838 | 0.599 | 1.06 | -0.13 (inactive) | 0.117 | 0.0562 | -0.705 | -0.641 | -0.715 | 0.578 | 1.4 | -3.29 | -0.702 | 0.588 | 0.687 | -0.128 | -0.0337 | 0.597 | 1.57 | 1.71 |
| CO[C@@H]1COC(=O)[C@@H]2CCCN2C(=O)CC=C[C@@H](C)[C@H](OC)COC(=O)[C@@H]2CCCN2C(=O)CC=C[C@H]1C | 1.29 | -0.875 | -1.33 | -0.481 (inactive) | 0.546 | 0.171 | 0.992 | 1.19 | 1.27 | 1.43 | -0.699 | 0.47 | 0.402 | -1.35 | -2.31 | -0.156 | -0.2 | -0.201 | -0.233 | -1.09 |
| C[C@]1(C(=O)NCCN2CCOCC2)c2ccccc2C(=O)N(Cc2ccccc2)[C@H]1c1ccc(CO)cc1 | 1.59 | -0.082 | 0.606 | -0.675 (inactive) | -0.632 | -0.748 | -0.491 | -0.824 | -0.396 | 0.519 | -0.474 | -0.326 | -1.01 | -0.193 | 0.349 | 0.763 | 0.163 | -0.195 | -0.705 | 0.0519 |
| CO[C@@H]1COC(=O)CC=C[C@@H](C)[C@H](OC)COC(=O)CC=C[C@H]1C | 0.816 | -0.628 | -1.4 | 0.161 (inactive) | 0.262 | 0.103 | 0.346 | 0.953 | 1.84 | 1.8 | -0.255 | 0.353 | 0.599 | -0.888 | -1.49 | -0.24 | 0.0796 | 0.563 | -0.176 | -0.587 |
| COCCOC(=O)N1C(=O)[C@@]2(c3cc(C#CCNC(N)=O)ccc31)[C@H](c1ccc(OCCO)cc1)N1[C@H](c3ccccc3)[C@H](c3ccccc3)OC(=O)[C@H]1[C@@H]2C(=O)Nc1nc2ccccc2s1 | 0.337 | 0.997 | 0.88 | 0.0697 (inactive) | 0.574 | -0.289 | 0.0231 | 1.01 | 1 | 0.926 | 0.376 | -1.11 | 1.24 | 0.669 | 0.701 | 0.0136 | 0.187 | 0.402 | 0.114 | 1.37 |
| C=CC(=O)O[C@@H](Cc1ccccc1)[C@H]1C2C=CCCC=C2CN1Cc1cccc(Cl)c1 (stereo not given in full) | -0.426 | 0.0657 | 0.502 | -0.855 (inactive) | -0.281 | -1.21 | -0.506 | -0.87 | -0.143 | 1.11 | -2.98 | -1.08 | -0.195 | -0.82 | 0.484 | -0.148 | 0.0022 | -0.267 | -0.103 | -0.439 |
| CN(C)c1ccc(C(O)C2C=CC3C(=O)NC(=O)C3N2Nc2ccc(Cl)cc2Cl)cc1 (stereo not given) | 0.189 | 0.88 | 1.09 | 0.701 (inactive) | 0.356 | 0.121 | -0.789 | 0.554 | -0.336 | 1.43 | 1.36 | -0.0428 | -1.14 | 0.615 | -0.327 | 0.0328 | 0.0993 | 1.21 | 0.0689 | 0.359 |
